Inconclusive results are not listed. Activity calls are given as the source filed them. Calls follow the shape of the dose curve; as a rule, active = well fitted cell-killing curve with a large enough effect; inconclusive = small, poorly fitted or top-dose-only effect, or effect the other way; inactive = no such curve, though single readings can be large or run the other way.
Potency is read from the fitted curve at half-maximal effect.

The nature of the first assay: Quantitative High-Throughput drug screen in 47 multiple myeloma cell lines against the NCATS MIPE library collection: JIM1_ECACC cell viability assay (AID 1918964). To be noted: JIM1 myeloma viability, CellTiter-Glo ATP luminescence, 48 h; series mostly up to 45.8 µM; viability (% of DMSO): at the top concentration. A digest of the protocol:
(§1)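 Relative luminescence from CellTiter-Glo served as the viability signal, referenced to DMSO-treated (100%) and cell-free medium (0%) controls. Treatment lasted 48 hours at 37C with 500 cells per well.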
For orientation: Cellular ATP, detected with luciferase, serves as a proxy for viable cell number.
Consider `CN1C2CCC1CC(OC(=O)C(CO)c1ccccc1)C2` (stereo not given), for which the “viability (% of DMSO)” value is 111% (inactive).

Take `CCN1CCCC1CNC(=O)c1cc(S(=O)(=O)CC)c(N)cc1OC` (stereo not given): the “viability (% of DMSO)” value is 148% (inactive).

As to `O=C(Nc1ccc([N+](=O)[O-])cc1Cl)c1cc(Cl)ccc1O`, the Potency was 1.05 µM (active).

In the case of `O=C1Cc2cc(CCN3CCN(c4nsc5ccccc45)CC3)c(Cl)cc2N1`, the “viability (% of DMSO)” value is 121% (inactive).

On to `CC[C@@]1(O)C(=O)OCc2c1cc1n(c2=O)Cc2cc3c(CN(C)C)c(O)ccc3nc2-1`, for which the Potency is 0.743 µM (active).

With `CS(=O)(=O)CCNCc1ccc(-c2ccc3ncnc(Nc4ccc(OCc5cccc(F)c5)c(Cl)c4)c3c2)o1`, the Potency is 6.62 µM (active).

For `CC(=O)OCC(CCn1cnc2cnc(N)nc21)COC(C)=O`, the “viability (% of DMSO)” value was 142% (inactive).

In the case of `O=C1c2c(O)ccc(O)c2C(=O)c2c(NCCNCCO)ccc(NCCNCCO)c21`, the Potency is 1.66 µM (active).

With `CC(C)C(=O)Nc1ccc([N+](=O)[O-])c(C(F)(F)F)c1`, the Potency was 13.2 µM (active).

In the case of `CC1(C)O[C@H]2CC(=O)OC[C@]23[C@H]2CC[C@@]4(C)[C@H](c5ccoc5)OC(=O)[C@H]5O[C@]54[C@]2(C)C(=O)C[C@@H]13`, the “viability (% of DMSO)” value is 105% (inactive).

For `CN1CCN(CCCN2c3ccccc3Sc3ccc(Cl)cc32)CC1`, the Potency was 3.32 µM (active).

For `Clc1ccc2c(c1)C(N1CCNCC1)=Nc1ccccc1O2`, the “viability (% of DMSO)” value was 119% (inactive).

`CC#C[C@]1(O)CC[C@H]2[C@@H]3CCC4=CC(=O)CCC4=C3[C@@H](c3ccc(N(C)C)cc3)C[C@@]21C`: the Potency is 0.526 µM (active).

As to `Cn1cnc2c1c(=O)[nH]c(=O)n2C`, the Potency is 4.69 µM (active).

As for `O=C(c1ccc(F)cc1)C1CCN(CCn2c(=O)[nH]c3ccccc3c2=O)CC1`, the “viability (% of DMSO)” value was 104% (inactive).

As to `CN(CCOc1ccc(NS(C)(=O)=O)cc1)CCc1ccc(NS(C)(=O)=O)cc1`, the “viability (% of DMSO)” value is 86.4% (inactive).

`NC(=O)NO`: the Potency was 1.66 µM (active).

In the case of `Nc1nc2c(ncn2COC(CO)CO)c(=O)[nH]1`, the Potency is 20.9 µM (active).

Take `CN(C)CCCN1c2ccccc2CCc2ccc(Cl)cc21`: the Potency was 9.35 µM (active).

A further assay can be described thus: Quantitative High-Throughput drug screen in 47 multiple myeloma cell lines against the NCATS MIPE library collection: INA6_PLB cell viability assay (AID 1918965; also: nearly all actives have a fitted effect of over 55% in size;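 as to viability (% of control): 100% = DMSO-only wells and 0% = media-only wells without cells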). To be noted: INA6 myeloma viability, CellTiter-Glo ATP luminescence, 48 h; series mostly up to 45.8 µM; viability (% of control): at the top concentration. The method, boiled down: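 Inhibition of cell viability is measured here. Each line was plated at 500 cells per well, treated with MIPE 4.0 drugs, kept 48 hours at 37C, then assayed for ATP content by CellTiter-Glo luminescence.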
Regarding `CN(C)CCOC(c1ccccc1)c1ccccc1`, the Potency is 10.5 µM (active).

With `CN1C2CCC1CC(OC(=O)C(CO)c1ccccc1)C2` (stereo not given), the “viability (% of control)” value was 123% (inactive).

In the case of `CCN1CCCC1CNC(=O)c1cc(S(=O)(=O)CC)c(N)cc1OC` (stereo not given), the “viability (% of control)” value was 182% (inactive).

In the case of `O=C(Nc1ccc([N+](=O)[O-])cc1Cl)c1cc(Cl)ccc1O`, the Potency was 0.935 µM (active).

For the compound `O=C1Cc2cc(CCN3CCN(c4nsc5ccccc45)CC3)c(Cl)cc2N1`, the Potency was 18.7 µM (active).

As to `CC[C@@]1(O)C(=O)OCc2c1cc1n(c2=O)Cc2cc3c(CN(C)C)c(O)ccc3nc2-1`, the Potency was 0.0296 µM (active).

For `CS(=O)(=O)CCNCc1ccc(-c2ccc3ncnc(Nc4ccc(OCc5cccc(F)c5)c(Cl)c4)c3c2)o1`, the Potency is 3.32 µM (active).

`CC(=O)OCC(CCn1cnc2cnc(N)nc21)COC(C)=O`: the “viability (% of control)” value is 149% (inactive).

As for `O=C1c2c(O)ccc(O)c2C(=O)c2c(NCCNCCO)ccc(NCCNCCO)c21`, the Potency is 0.0526 µM (active).

Turning to `NC(=O)OCC(COC(N)=O)c1ccccc1`, the “viability (% of control)” value is 117% (inactive).

As for `CC(C)C(=O)Nc1ccc([N+](=O)[O-])c(C(F)(F)F)c1`, the Potency was 6.62 µM (active).

With `CCC1(c2ccccc2)C(=O)NCNC1=O`, the Potency is 3.32 µM (active).

Consider `CCOC(=O)Nc1ccc(NCc2ccc(F)cc2)nc1N`, for which the Potency is 14.8 µM (active).

For the compound `CN1CCC(=C2c3ccccc3CC(=O)c3sccc32)CC1`, the Potency was 8.33 µM (active).

On to `Cn1c(=O)c2[nH]cnc2n(C)c1=O`, for which the “viability (% of control)” value was 149% (inactive).

On to `CN1CCN(CCCN2c3ccccc3Sc3ccc(Cl)cc32)CC1`, for which the Potency is 14.8 µM (active).

Regarding `CC#C[C@]1(O)CC[C@H]2[C@@H]3CCC4=CC(=O)CCC4=C3[C@@H](c3ccc(N(C)C)cc3)C[C@@]21C`, the Potency was 0.662 µM (active).

`Cn1cnc2c1c(=O)[nH]c(=O)n2C`: the Potency is 7.43 µM (active).

Regarding `O=C(c1ccc(F)cc1)C1CCN(CCn2c(=O)[nH]c3ccccc3c2=O)CC1`, the Potency was 20.9 µM (active).

As for `CN(CCOc1ccc(NS(C)(=O)=O)cc1)CCc1ccc(NS(C)(=O)=O)cc1`, the “viability (% of control)” value is 146% (inactive).

For `NC(=O)NO`, the Potency was 0.166 µM (active).

`CNCCCC12CCC(c3ccccc31)c1ccccc12`: the Potency is 16.6 µM (active).

For `Nc1nc2c(ncn2COC(CO)CO)c(=O)[nH]1`, the Potency is 1.32 µM (active).

A further assay can be described thus: Quantitative High-Throughput drug screen in 47 multiple myeloma cell lines against the NCATS MIPE library collection: JJN3_DSMZ cell viability assay (AID 1918966; also: nearly all actives have a fitted effect of over 50% in size). The settings on record: JJN3 myeloma cells viability, CellTiter-Glo ATP, 48 h; series mostly up to 45.8 µM; viability, % of DMSO: at the top concentration. A digest of the protocol:
as §1
With `CN1C2CCC1CC(OC(=O)C(CO)c1ccccc1)C2` (stereo not given), the “viability, % of DMSO” value is 132% (inactive).

For `CCN1CCCC1CNC(=O)c1cc(S(=O)(=O)CC)c(N)cc1OC` (stereo not given), the “viability, % of DMSO” value is 128% (inactive).

`O=C(Nc1ccc([N+](=O)[O-])cc1Cl)c1cc(Cl)ccc1O`: the Potency was 1.87 µM (active).

On to `CC[C@@]1(O)C(=O)OCc2c1cc1n(c2=O)Cc2cc3c(CN(C)C)c(O)ccc3nc2-1`, for which the Potency is 5.9 µM (active).

For `O=C1c2c(O)ccc(O)c2C(=O)c2c(NCCNCCO)ccc(NCCNCCO)c21`, the Potency was 4.18 µM (active).

For `CN1CCN(CCCN2c3ccccc3Sc3ccc(Cl)cc32)CC1`, the Potency was 18.7 µM (active).

As to `CC#C[C@]1(O)CC[C@H]2[C@@H]3CCC4=CC(=O)CCC4=C3[C@@H](c3ccc(N(C)C)cc3)C[C@@]21C`, the Potency was 1.48 µM (active).

In the case of `Cn1cnc2c1c(=O)[nH]c(=O)n2C`, the Potency is 16.6 µM (active).

On to `CN(CCOc1ccc(NS(C)(=O)=O)cc1)CCc1ccc(NS(C)(=O)=O)cc1`, for which the “viability, % of DMSO” value was 151% (inactive).

As for `NC(=O)NO`, the Potency is 2.35 µM (active).

With `CNCCCC12CCC(c3ccccc31)c1ccccc12`, the Potency is 20.9 µM (active).

Consider `Nc1nc2c(ncn2COC(CO)CO)c(=O)[nH]1`, for which the Potency was 20.9 µM (active).

`COc1ccccc1N1CCN(CC(O)COc2cccc3ccccc23)CC1` (stereo not given): the “viability, % of DMSO” value was 127% (inactive).

The record behind these values is PubChem BioAssay (NCATS).
